Assay in all cases: NCI-60 one-dose screen, 48 h (100 = growth as untreated, 0 = no growth, -100 = all killed)
Holding throughout (details): 10 µM unless noted

The test system of assay [1] is RPMI-8226 leukemia.
The test system of assay [2] is OVCAR-8 ovarian.
Assay [3] relates to OVCAR-5 ovarian.
Assay [4] deals with OVCAR-4 ovarian.
The test system of assay [5] is SK-OV-3 ovarian.
Assay [6] concerns IGROV1 ovarian.
Assay [7] has as its system OVCAR-3 ovarian.
Assay [8] deals with HS 578T breast.
For assay [9], the system named is NCI/ADR-RES ovarian.
Assay [10] concerns T-47D breast.
The test system of assay [11] is BT-549 breast.
Assay [12] deals with MDA-MB-435 melanoma.
The subject of assay [13] is SW-620 colon.
In assay [14] the test system is MCF7 breast.
Assay [15] has as its system HCT-116 colon.
For assay [16], the system named is HCC-2998 colon.
Assay [17] concerns KM12 colon.

Compounds without any hit were thinned out: in the full panel of roughly 83,000, 20% have a hit.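 How to read the values: 0–100, growth inhibition (40 = 60% inhibited); 0, no net growth; -100 to 0, cell death (-40 = 40% of starting cells died; -100 = all dead).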 Values without a mark were called inactive. Active and inactive are the calls of the source. The calls were made as follows: active = growth percent below 10; inactive = the rest.

For the compound `Cc1c(Br)cccc1NC(=O)c1sc2nc3c(cc2c1N)CN(Cc1ccccc1)CC3`, the growth in [1] is 4.4% (active); in [2], 14.1%; in assay [3], 36.7%; in assay [4] it was 28.1%; in assay [5], 22.8%; in [6] it was 39.3%. The growth in assay [7] is -7.95% (active); in assay [8] it was 11.3%; in [9], 24.2%; in assay [10] it was 43%; in assay [11], 29.3%; in assay [12], -42.9% (active). Also, the growth in assay [13] is 18.4%; in [14], 14.9%; in [15], 16.8%; in assay [16], 41.1%; in assay [17], 23.5%.

As for `Cc1cccc(C)c1Nc1nnc(-c2ccc(F)cc2)o1`, the growth in [1] was 109%; in assay [2] it was 109%; in assay [3], 93.9%; in assay [4] it was 103%; in [5], 102%; in assay [6], 97.9%. Besides, the growth was 93.6% in [7]; 108% in assay [8]; 97.8% in assay [9]; 110% in [10]; 107% in assay [11]; 103% in [12]. The growth in [13] is 98.1%; in assay [14], 96.6%; in [15], 101%; in assay [16], 99.4%; in assay [17], 89.2%.

`COc1ccc(NC(=O)Nc2ccc(Nc3nc(C)cc(Nc4ccc(C)cc4)n3)cc2)cc1`: the growth is -45.9% (active) in assay [1]; -56.6% (active) in assay [2]; -85.7% (active) in [3]; -87.1% (active) in assay [4]; 69% in assay [5]; -70.5% (active) in [6]. Further, the growth in assay [7] is -95.5% (active); in [8], -21.6% (active); in [9], -56.3% (active); in assay [10], -60.1% (active); in assay [11], 3.93% (active); in assay [12], -97.5% (active). Further, the growth in assay [13] is -62% (active); in [14], -63.8% (active); in assay [15], -91.6% (active); in assay [16], -74.6% (active); in assay [17] it was -88.1% (active).

Regarding `Nc1ccc(C2=NN(C(=O)c3cc(-c4ccc(Cl)cc4)nc4ccccc34)C(c3ccccc3)C2)cc1` (stereo not drawn), the growth was 8.12% (active) in assay [1]; 37.5% in assay [2]; 73.4% in [3]; 63.1% in [4]; 24.6% in assay [5]; 50.9% in [6]. Also, the growth in [7] was 3.55% (active); in assay [8], 29.4%; in [9] it was 12.7%; in assay [10], 30.8%; in [11], 35.1%; in assay [12], -24.3% (active). The growth in assay [13] was 22.5%; in assay [14], 12.7%; in assay [15] it was 24.7%; in [16], 59.6%; in [17], 24.5%.

Regarding `CCn1cc(C(=O)O)c(=O)c2cc(F)c(N3CCN(CC(=O)Nc4ccc(/C(C)=N/OC)cc4)CC3)cc21`, the growth in [1] was 105%; in assay [2], 92.3%; in [3], 101%; in assay [4] it was 103%; in [5], 85.1%; in assay [6], 94.6%. The growth is 97.6% in assay [7]; 94.7% in assay [8]; 97.8% in assay [9]; 70.3% in [10]; 92.5% in assay [11]; 102% in assay [12]. The growth in assay [13] was 110%; in assay [14] it was 93.8%; in assay [15] it was 104%; in [16], 101%; in assay [17] it was 94.5%.

As for `Cc1cc(C)nc(NS(=O)(=O)c2ccc(Nc3ccc4c5c(n(CCCN(C)C)c(=O)c4c3)-c3ccccc3C5=O)cc2)n1`, the growth was 85.4% in assay [1]; 74.4% in assay [2]; 111% in assay [3]; 107% in [4]; 96.1% in [5]; 74.2% in assay [6]. Further, the growth in assay [7] was 83.7%; in [8] it was 93.2%; in [9] it was 98.6%; in [10], 102%; in assay [11] it was 91.8%; in assay [12], 98.8%. Besides, the growth in assay [13] is 54.2%; in [14] it was 30.6%; in assay [15] it was 56.4%; in [16], 73.6%; in assay [17], 71.6%.

Consider `O=C1CC23OC4ON=C(Br)C4C2C(O)c2ccccc2N13` (stereo not drawn), for which the growth in assay [1] was 100%; in assay [2], 104%; in [3], 114%; in [4] it was 120%; in [5], 93.5%; in [6] it was 88.8%. For the same compound, the growth in assay [7] is 96.3%; in assay [8], 98.4%; in assay [9], 94.5%; in assay [10], 100%; in [11] it was 105%; in assay [12], 111%. Further, the growth in assay [13] is 101%; in assay [14] it was 88.5%; in assay [15], 94.5%; in [16] it was 103%; in assay [17], 100%.

Regarding `CCOC(=O)c1c(C)nc2c(c1N)/C(=C/c1ccccn1)C(=O)N2Cc1ccccc1`, the growth is -25.8% (active) in assay [1]; -7.26% (active) in assay [2]; 64.1% in assay [3]; 47.8% in [4]; 65.9% in [5]; -10.6% (active) in assay [6]. For the same compound, the growth is -19% (active) in [7]; 33.2% in assay [8]; -3.17% (active) in assay [9]; 9.22% (active) in [10]; 15.9% in assay [11]; 11.2% in assay [12]. Further, the growth in [13] was 1.97% (active); in assay [14], 2.76% (active); in assay [15] it was -21.8% (active); in assay [16], 11.2%; in assay [17] it was 12.2%.

In the case of `Nc1c(C(=O)c2ccccc2)sc2nc(-c3cc4ccccc4o3)cc(-c3ccc(Cl)cc3)c12`, the growth is 82.7% in assay [1]; 95.8% in [2]; 107% in assay [3]; 98.3% in [4]; 106% in [5]; 55.8% in assay [6]. The growth is 85.1% in assay [7]; 136% in assay [8]; 108% in [9]; 90% in assay [10]; 97.9% in assay [11]; 108% in assay [12]. For the same compound, the growth in assay [13] is 118%; in assay [14] it was 92%; in assay [15], 101%; in assay [16], 108%; in assay [17], 93.4%.
